Test results reported in the antibiotic and cytotoxicity screens of Wong et al. (2023).
The campaign covered roughly 39,000 compounds. About 3,300 (8.5%) were called active. This is one part of a sample in which actives are shown more often than they occur.

system: HepG2; experiment: cytotoxicity call (relative viability < 0.9); details: 10 µM

Row | SMILES | cytotoxicity call
1 | Cc1cc(C(=O)Nc2cccc3c2O[C@@H](CN(C)Cc2ccc(Oc4ccccc4)cc2)[C@@H](C)CN([C@@H](C)CO)C3=O)n(C)n1 | inactive
2 | COc1ccc(S(=O)(=O)Nc2ccc3c(c2)C(=O)N([C@@H](C)CO)C[C@@H](C)[C@H](CN(C)Cc2ccc(C(F)(F)F)cc2)OCCCC[C@H](C)O3)cc1 | active
3 | COc1ccc(CN(C)C[C@@H]2OCCCC[C@H](C)Oc3ccc(NC(=O)Nc4ccc5c(c4)OCO5)cc3C(=O)N([C@@H](C)CO)C[C@@H]2C)cc1 | inactive
4 | C[C@@H]1CN([C@H](C)CO)C(=O)c2cc(NC(=O)Nc3ccc(C(F)(F)F)cc3)ccc2O[C@@H](C)CCCCO[C@H]1CN(C)Cc1ccc(C(F)(F)F)cc1 | active
5 | COC(=O)Cc1csc(CC(N)=O)n1 | active
6 | CC(C)NC(=O)Nc1ccc2c(c1)C(=O)N([C@H](C)CO)C[C@H](C)[C@@H](CN(C)Cc1ccc(Cl)c(Cl)c1)OCCCC[C@H](C)O2 | inactive
7 | O=C(O)CN1CCCCC1=O | inactive
8 | C[C@@H]1CCCCO[C@@H](CN(C)S(=O)(=O)c2cccs2)[C@H](C)CN([C@@H](C)CO)C(=O)c2cc(NC(=O)Cc3ccccc3)ccc2O1 | inactive
9 | CN1C(=O)c2cc(NC(=O)Cc3cccs3)ccc2OC[C@H]2O[C@@H](CC(=O)NCc3ccc(-c4ccccc4)cc3)CC[C@@H]21 | inactive
10 | CC(C)NC(=O)N(C)C[C@@H]1Oc2ncc(-c3ccc(C(=O)N(C)C)cc3)cc2C(=O)N([C@H](C)CO)C[C@H]1C | inactive
11 | C[C@H]1COC(=O)[C@H](Cc2ccc(F)cc2)CC=CC[C@@H](CC(=O)N[C@H](CO)Cc2ccccc2)C(=O)N1 | inactive
12 | CCS(=O)(=O)Nc1ccc2c(c1)C(=O)N(C)C[C@H](OC)[C@@H](C)CN(CCC(F)(F)F)[C@@H](C)CO2 | inactive
13 | NCc1cnc(Nc2ccccc2)nc1 | inactive
14 | C[C@@H]1CCCCO[C@H](CN(C)C(=O)Nc2ccc(C(F)(F)F)cc2)[C@H](C)CN([C@H](C)CO)C(=O)c2cc(NC(=O)Cc3ccccc3)ccc2O1 | inactive
15 | COc1ccc(NC(=O)Nc2ccc3c(c2)[C@H]2C[C@H](CC(=O)N4CCN(C)CC4)O[C@H](CO)[C@H]2O3)cc1 | inactive
16 | C[C@@H]1CN([C@@H](C)CO)C(=O)c2cc(NC(=O)CCCN(C)C)ccc2O[C@H]1CN(C)Cc1ccc(Oc2ccccc2)cc1 | inactive
17 | NCc1c(Cl)cccc1Cl | inactive
18 | COc1ccc(C#Cc2ccc3c(c2)[C@H]2[C@H](CCN2C(=O)Nc2ccc(C(F)(F)F)cc2)[C@H](CO)N3C)cc1 | inactive
19 | CC(C)NC(=O)Nc1ccc2c(c1)C(=O)N([C@@H](C)CO)C[C@H](C)[C@H](CN(C)Cc1ccc(C(F)(F)F)cc1)OCCCC[C@@H](C)O2 | active
20 | COc1ccc(S(=O)(=O)Nc2ccc3c(c2)CC(=O)N([C@H](C)CO)C[C@@H](C)[C@H](CN(C)S(=O)(=O)c2cn(C)cn2)O3)cc1 | inactive
21 | C[C@@H]1CCCCO[C@H](CN(C)S(=O)(=O)c2ccc(Cl)cc2)[C@@H](C)CN([C@H](C)CO)C(=O)c2cc(NC(=O)Nc3ccc(C(F)(F)F)cc3)ccc2O1 | active

Row | SMILES | cytotoxicity call
22 | COc1ccc(NC(=O)Nc2ccc3c(c2)C(=O)N([C@@H](C)CO)C[C@@H](C)[C@@H](CN(C)S(=O)(=O)c2ccc(F)cc2)OCCCC[C@@H](C)O3)cc1 | inactive
23 | C[C@H]1CN([C@@H](C)CO)C(=O)c2cccc(NC(=O)c3nc4ccccc4s3)c2O[C@H]1CN(C)C(=O)Nc1ccc(F)cc1 | inactive
24 | C[C@@H]1CCCCO[C@@H](CN(C)Cc2ccc(C(F)(F)F)cc2)[C@@H](C)CN([C@@H](C)CO)C(=O)c2cc(NC(=O)NC3CCCCC3)ccc2O1 | active
25 | COc1ccc(S(=O)(=O)Nc2ccc3c(c2)CC(=O)N([C@H](C)CO)C[C@@H](C)[C@H](CN(C)C)O3)cc1 | inactive
26 | C[n+]1ccn(C[C@@]2(C)[C@H](C(=O)O)N3C(=O)C[C@H]3S2(=O)=O)n1 | inactive
27 | Cc1cccc(=O)n1CCCCN | inactive
28 | C[C@@H]1CCCCO[C@@H](CN(C)C(=O)Nc2cccc3ccccc23)[C@H](C)CN([C@@H](C)CO)C(=O)c2cc(NS(=O)(=O)c3ccc(Cl)cc3)ccc2O1 | inactive
29 | C[C@@H]1CCCCO[C@H](CN(C)Cc2ccc(Cl)c(Cl)c2)[C@H](C)CN([C@@H](C)CO)C(=O)c2cc(NC(=O)NC3CCCCC3)ccc2O1 | inactive
30 | C[C@H]1CN([C@@H](C)CO)C(=O)c2cc(NC(=O)Nc3cccc4ccccc34)ccc2O[C@H]1CN(C)C(=O)Nc1ccccc1 | active
31 | C=CCC[C@H](Cc1ccc(F)cc1)C(=O)OC[C@@H](Cc1c[nH]c2ccccc12)NC(=O)[C@@H](CC=C)CC(=O)N[C@@H](CO)Cc1ccccc1 | inactive
32 | C[C@@H]1CCCCO[C@H](CN(C)Cc2ccc(C(=O)O)cc2)[C@@H](C)CN([C@@H](C)CO)C(=O)c2cc(NC(=O)NC3CCCCC3)ccc2O1 | inactive
33 | COc1ccc(NC(=O)Nc2ccc3c(c2)C(=O)N([C@@H](C)CO)C[C@@H](C)[C@@H](CN(C)CC2CCCCC2)OCCCC[C@@H](C)O3)cc1 | active
34 | O=C1CCc2ccc(OCCCCN3CCN(c4cccc(Cl)c4Cl)CC3)cc2N1 | active
35 | COc1ccc2c3c(n(c2c1)C)[C@H](CO)N(C[C@]13CCN(CC1)C(=O)c1ccccc1F)C(=O)Nc1ccc(cc1)F | inactive
36 | C[C@@H]1CN([C@@H](C)CO)C(=O)c2c(c3ccccc3n2C)-c2ccccc2CO[C@H]1CN(C)C(=O)Nc1ccc(-c2ccccc2)cc1 | inactive
37 | O=C(Nc1ccc2c(c1)[C@@H]1C[C@H](CC(=O)N3CCc4ccccc4C3)O[C@H](CO)[C@@H]1O2)C1CCOCC1 | inactive
38 | COc1ccc(NC(=O)Nc2ccc3c(c2)CC(=O)N([C@@H](C)CO)C[C@@H](C)[C@H](CN(C)Cc2ccc(Oc4ccccc4)cc2)O3)cc1 | active
39 | Cc1ccc(S(=O)(=O)Nc2ccc3c(c2)C(=O)N([C@H](C)CO)C[C@H](C)[C@H](CN(C)Cc2ccc(Cl)c(Cl)c2)OCCCC[C@H](C)O3)cc1 | inactive
40 | C[C@@H]1CN([C@H](C)CO)C(=O)c2cc(NC(=O)Nc3ccccc3)ccc2O[C@@H](C)CCCCO[C@@H]1CN(C)Cc1ccccc1 | active
41 | NC[C@H]1CCN(c2ccc(Oc3ccccc3)cc2)C1 | active
